Inconclusive results are not listed. Activity calls are given as the source filed them. Calls follow the shape of the dose curve; as a rule, active = well fitted inhibition curve with a large enough effect; inconclusive = small, poorly fitted or top-dose-only effect; inactive = flat fitted curve, though single readings scatter.
Legend:
Experiment in all cases: Cytotoxic Profiling of Annotated Libraries Using Quantitative High-Throughput Screening (AID 1296008); also: nearly all actives have a fitted effect of over 60% in size
Conditions in all cases: Five cell lines viability, CellTiter-Glo ATP luminescence, 48-72 h; max response: hits give low values
CRL-7250 = system: CRL-7250
Summary of the method: (§1)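 Cytotoxicity was measured as CellTiter-Glo ATP luminescence, read after 10 min at room temperature. Compound treatment of the cells lasted 48 or 72 hr at 37 degrees Celsius in a qHTS format.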

HEK293 = system: HEK293
Summary of the method: as §1

HaCat = system: HaCat
Summary of the method: as §1

KB-3-1 = system: KB-3-1
Summary of the method: as §1

Measured: max response
% is scaled to controls: 0 for no effect and ±100 for the full control effect.

O=C(O)CNC(=O)CNC(=O)CNC(=O)CSC(=O)c1ccccc1
inactive: CRL-7250 -5.45% | HEK293 -4.78% | HaCat -1.1% | KB-3-1 4.32%

O=C(O)[C@H](O)[C@@H](O)[C@H](O[C@@H]1O[C@H](CO)[C@H](O)[C@H](O)[C@H]1O)[C@H](O)CO
inactive: CRL-7250 -2.55% | HEK293 | HaCat | KB-3-1 -11.9%

CC(=O)OCC(=O)Nc1cc(C#N)cc(NC(=O)COC(C)=O)c1Cl
inactive: CRL-7250 | HEK293 -14.4% | HaCat 0.636% | KB-3-1

C[C@@H](C1=C(CCN(C)C)Cc2ccccc21)c1ccccn1
inactive: CRL-7250 | HEK293 -25.1% | HaCat | KB-3-1 -6.09%

CN1CCC(=C2c3ccccc3CCc3cccnc32)CC1
inactive: CRL-7250 3.77% | HEK293 2.67% | HaCat | KB-3-1 -10.8%

O=C(CCCCC(=O)Nc1c(I)cc(I)c(C(=O)O)c1I)Nc1c(I)cc(I)c(C(=O)O)c1I
inactive: CRL-7250 2.98% | HEK293 | HaCat 4.99% | KB-3-1 -11.9%

CC(CCc1ccc2c(c1)OCO2)NN (stereo not given)
inactive: CRL-7250 -8.5% | HEK293 | HaCat 2.43% | KB-3-1 -13.1%

COc1cc(C(=O)NC2CCCNC2)cc(OC)c1OC (stereo not given)
inactive: CRL-7250 1.65% | HEK293 -8.29% | HaCat | KB-3-1 -17.2%

COc1cc(C(=O)OC(COCCC(C)C)CN2CCOCC2)cc(OC)c1OC (stereo not given)
inactive: CRL-7250 -2.39% | HEK293 | HaCat -1.64% | KB-3-1

CN(C(=O)C(Cl)Cl)c1ccc(OC(=O)c2ccco2)cc1
inactive: CRL-7250 4.42% | HEK293 -3.53% | HaCat | KB-3-1 -7.7%

Reference: PubChem BioAssay (NCATS)
